DAX1 inh-1: NR0B1 (DAX1) inhibition | HEK293 Gal4-DAX1 luciferase reporter, luminescence | inhibition, % at 6.75 µM | actives 0.99% (n = 340,000) | AID 504766;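 active means inhibition above the mean over all tested compounds plus 3 SD, cut at about 4.2% in these data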;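 further: 0% = DAX1-transfected cells with DMSO and 100% = empty-vector control cells with DMSO; inhibition shows as a rise in luminescence from relieved DAX1 repression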
Target sequence (P51843 207-470 limits assumed): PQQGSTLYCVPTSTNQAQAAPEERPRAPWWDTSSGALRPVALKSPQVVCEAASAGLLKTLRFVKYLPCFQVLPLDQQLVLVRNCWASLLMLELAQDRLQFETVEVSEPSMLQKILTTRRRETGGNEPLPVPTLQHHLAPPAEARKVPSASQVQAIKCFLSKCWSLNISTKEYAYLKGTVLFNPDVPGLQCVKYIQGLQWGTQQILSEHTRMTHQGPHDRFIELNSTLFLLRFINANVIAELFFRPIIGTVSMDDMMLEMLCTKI
hcDAF-12 act: H. contortus DAF-12 activation, primary screen | HEK293 hcDAF-12 lit1-tk-luc reporter, luminescence; 0% DMSO, 100% Δ7-dafachronic acid | activation, % at 6.8 µM | actives 1.4% (n = 370,000) | AID 652067;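 active means activation above the mean of all tested compounds plus 3 SD, cut at about 5.5% in these data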;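 further: 100% = response to 3 µM Δ7-dafachronic acid high control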
DAX1 inh-2: inhibitors of DAX1 repression of SF-1 activated StAR promoter | HEK293T StAR-luciferase reporter, SF-1/DAX-1 repression relief | inhibition, % at 6.8 µM | actives 1.1% (n = 370,000);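 active means inhibition above the mean over all tested compounds plus 3 SD, cut at about 3.6% in these data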;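 further: 0% = DAX-1 cells with DMSO and 100% = cells lacking DAX-1 with DMSO; higher inhibition means more luminescence from relief of DAX-1 repression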
hgDAF-12 ag: activates the H. glycines DAF-12 receptor ligand-binding domain; HEK293 GAL4-hgDAF12 UAS-luciferase reporter, agonist luminescence; normalized to butyrate control; actives 1.8% (n = 370,000); AID 687014; activation, % at 6.8 µM;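 active means activation above a cutoff set at the mean of all screened compounds plus 3 SD, cut at about 10% in these data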;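 further: 0% = DMSO wells and 100% = sodium butyrate wells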
SMARCA2 activ: activators of SMARCA2 function | actives 1% (n = 370,000) | AID 652017 | activation, % at 9.1 µM | MG213 cells, MMTV-luciferase reporter, dexamethasone, overnight; in the data active means activation above about 7.8%;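 further: 0% = vehicle wells and 100% = reference activator wells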
ssDAF12 agonist: S. stercoralis DAF-12 activation, primary screen; HEK293 ssDAF-12/GRIP1 lit1-tk-luc reporter, luminescence; % of 3 µM dafachronic acid response; activation, % at 6.8 µM; AID 652126; actives 1% (n = 370,000);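 active means activation above the mean over all tested compounds plus 3 SD, cut at about 0.9% in these data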;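 further: 0% = DMSO-only wells and 100% = 3 µM delta7-dafachronic acid wells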
Active calls of the source: *. The list is not random: actives were taken first. Their share in the collection is about 4.8%.

Screening Cc1[nH]nc(SCC(=O)NC(C)c2ccccc2)c1[N+](=O)[O-] (stereo not drawn) returned DAX1 inh-1 4.3*, hcDAF-12 act -2, DAX1 inh-2 0, hgDAF-12 ag 2, SMARCA2 activ 1 and ssDAF12 agonist -2.
CN(C)c1ccc(/C=C2/NC(=O)NC2=O)cc1 was read as DAX1 inh-1 1, hcDAF-12 act 3, DAX1 inh-2 1, hgDAF-12 ag 11*, SMARCA2 activ 5 and ssDAF12 agonist -1.
For Cc1cc2c(cc1C)N(C(=O)CCl)CCN2C(=O)CCl the results were DAX1 inh-1 0, hcDAF-12 act 0, DAX1 inh-2 -2, hgDAF-12 ag -3, SMARCA2 activ -1 and ssDAF12 agonist -1.
CCCCCCN1C[C@@H](O)[C@H](n2cc(COC(=O)c3ccccc3)nn2)C[C@@H]1c1ccc(OC)cc1 was read as DAX1 inh-1 2, hcDAF-12 act -1, DAX1 inh-2 0, hgDAF-12 ag -3, SMARCA2 activ -7 and ssDAF12 agonist -1.
`C=CCn1c(O)c(N=NC(=S)Nc2ccc(OC)cc2)c2ccccc21` gave DAX1 inh-1 0, hcDAF-12 act 3, DAX1 inh-2 -1, hgDAF-12 ag 0, SMARCA2 activ -2 and ssDAF12 agonist -1.
Cc1ccc(/C=N/N2CCN(c3ccccn3)CC2)o1 was read as DAX1 inh-1 4.7*, hcDAF-12 act -1, DAX1 inh-2 1, hgDAF-12 ag 3, SMARCA2 activ 0 and ssDAF12 agonist 0.
Screening COc1ccc(NC(=O)COC(=O)CC2CCCCC2)cc1 returned DAX1 inh-1 1, hcDAF-12 act 0, DAX1 inh-2 -1, hgDAF-12 ag 0, SMARCA2 activ 0 and ssDAF12 agonist 0.
`COc1cc(C(C)=O)ccc1OCC(=O)NCC1(N2CCCCC2)CCCCC1` gave DAX1 inh-1 2, hcDAF-12 act 2, DAX1 inh-2 1, hgDAF-12 ag -4, SMARCA2 activ -3 and ssDAF12 agonist -1.
`CC(=O)Nc1cc(NC(C)=O)c(N=Nc2ccccc2)cc1C` gave DAX1 inh-1 4.7*, hcDAF-12 act -2, DAX1 inh-2 0, hgDAF-12 ag 1, SMARCA2 activ 6 and ssDAF12 agonist -2.
For O=C(CN1CCN(S(=O)(=O)c2ccc(F)cc2)CC1)Nc1ccnn1C1CCCC1 the results were DAX1 inh-1 -1, hcDAF-12 act -2, DAX1 inh-2 -2, hgDAF-12 ag -2, SMARCA2 activ -2 and ssDAF12 agonist -1.
`CCCC[C@H]1COCCS(=O)(=O)N1Cc1ccc(Br)cc1` gave DAX1 inh-1 -1, hcDAF-12 act -1, DAX1 inh-2 1, hgDAF-12 ag -1, SMARCA2 activ 0 and ssDAF12 agonist -2.
Screening COc1ccc(-c2c(C(=O)c3ccccc3)[nH]c(N)c2C(=O)NCCc2c[nH]c3ccccc23)cc1 returned hcDAF-12 act 0, DAX1 inh-2 0, hgDAF-12 ag 12*, SMARCA2 activ 0 and ssDAF12 agonist 0.
`O=C(CC1C(=O)OCN1C(=O)OCc1ccccc1)OCC(=O)c1ccccc1` (stereo not drawn) gave DAX1 inh-1 4.9*, hcDAF-12 act 0, DAX1 inh-2 0, hgDAF-12 ag -1, SMARCA2 activ 1 and ssDAF12 agonist 0.
`O=C(CCc1cn(Cc2ccc(F)cc2)c2ccccc12)N1CCOCC1` gave DAX1 inh-1 2, hcDAF-12 act -1, DAX1 inh-2 0, hgDAF-12 ag -1, SMARCA2 activ -4 and ssDAF12 agonist -1.
For CC(=O)c1ccc(C(=O)N2CCc3c([nH]c4ccccc34)C2c2cccc(C)n2)s1 (stereo not drawn) the results were DAX1 inh-1 1, hcDAF-12 act 3, DAX1 inh-2 0, hgDAF-12 ag -3, SMARCA2 activ -1 and ssDAF12 agonist 0.
Screening CNc1ncnc(Sc2nc(N)nc3nc[nH]c23)c1[N+](=O)[O-] returned DAX1 inh-1 -1, hcDAF-12 act -2, DAX1 inh-2 -3, hgDAF-12 ag 6, SMARCA2 activ -2 and ssDAF12 agonist -1.
Screening O=C(N/N=C/c1ccccc1OCc1ccccc1)c1cccs1 returned DAX1 inh-1 0, hcDAF-12 act 0, DAX1 inh-2 0, hgDAF-12 ag 8, SMARCA2 activ 7.9* and ssDAF12 agonist -1.
For CCOC(=O)N1CCC(N2CC34C=CC(O3)C(C(=O)O)C4C2=O)CC1 (stereo not drawn) the results were DAX1 inh-1 4.3*, hcDAF-12 act -2, DAX1 inh-2 0, hgDAF-12 ag -1, SMARCA2 activ 0 and ssDAF12 agonist -1.
Screening CNC(=O)c1cc2c(s1)CCCCCC2 returned DAX1 inh-1 1, hcDAF-12 act 0, DAX1 inh-2 0, hgDAF-12 ag -2, SMARCA2 activ -3 and ssDAF12 agonist -1.
For Cc1ccc(-n2c(Cc3cccs3)nnc2SCC(=O)Nc2cccc3ccccc23)cc1 the results were hcDAF-12 act -2, DAX1 inh-2 -1, hgDAF-12 ag 2, SMARCA2 activ -7 and ssDAF12 agonist -2.
Screening O=C(NC1CCCC1)c1ccc2nc[nH]c2c1 returned DAX1 inh-1 2, hcDAF-12 act -1, DAX1 inh-2 0, hgDAF-12 ag -2, SMARCA2 activ 1 and ssDAF12 agonist -1.
For Cc1ccc(SCC(=O)NNC(=O)c2cncc(Br)c2)cc1 the results were DAX1 inh-1 5.9*, hcDAF-12 act -1, DAX1 inh-2 0, hgDAF-12 ag -1, SMARCA2 activ 1 and ssDAF12 agonist -1.
Screening O=C(O)CNc1nc(-c2ccccc2)nc2c1oc1ccccc12 returned DAX1 inh-1 2, hcDAF-12 act 4, DAX1 inh-2 -1, hgDAF-12 ag 4, SMARCA2 activ -3 and ssDAF12 agonist 0.
Cc1ccnc(NC(=O)Nc2ccc3c(c2)N(C)C(=O)CS3)c1 was read as DAX1 inh-1 -1, hcDAF-12 act 0, DAX1 inh-2 2, hgDAF-12 ag 10*, SMARCA2 activ -2 and ssDAF12 agonist -1.
For CCN(CC)CCNC(=O)/C(=C/c1cn(C)c2ccccc12)NC(=O)c1ccc(OC)c(OC)c1 the results were DAX1 inh-1 5.2*, hcDAF-12 act 1, DAX1 inh-2 0, hgDAF-12 ag 2, SMARCA2 activ -3 and ssDAF12 agonist 0.
Cc1cc(C)cc(NC(=O)COC(=O)c2n[nH]c3ccccc23)c1 was read as DAX1 inh-1 1, hcDAF-12 act 1, DAX1 inh-2 0, hgDAF-12 ag 12*, SMARCA2 activ 1 and ssDAF12 agonist -1.

Screening results deposited in PubChem BioAssay by The Scripps Research Institute Molecular Screening Center.
